The nature of assay [1]: sensitizers of A549 cells to miR-34 induction, primary screen, imaging, A549 dox-inducible miR-34, nuclei and caspase counts (AID 1347080). As to conditions: A549 miR-34 inducible, Hoechst nuclei count, 48 h.
The nature of assay [2]: survival rescue of mitochondrial mutant cells in low glucose, primary screen, MELAS cybrids, Rieske KO mouse fibroblasts, CellTiter-Glo (AID 1508586;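 active = mean z-score across replicates of 1.96 or higher in either the MELAS or the Rieske mutant cell line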;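 also: z relative to plate mean and SD of compound and empty wells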). A general note: In ATP-based viability assays light output follows the ATP content of the culture.
Where [3] appears, read: stronger effect = lower value, cell number ratio, induced over uninduced.
The mark [4] stands for this setting: measured here: relative caspase fold change +Dox/-Dox.
Setting [5] is: measured here: total cells with miR-34 induction, stronger effect = lower value.
The mark [6] stands for this setting: measured here: total cells without miR-34 induction.
Setting [7] is: MELAS cybrid survival, CellTiter-Glo 48 h, stronger effect = higher value.
Where [8] appears, read: Rieske KO mouse fibroblast survival, CellTiter-Glo 72 h.

Molecules are shown by their SMILES. Where “and” joins values, the source holds several entries; their conditions need not be identical. Equal values may be shown once. Calls of active or inactive are those of the source.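 The calls were made as follows, unless noted: active = compounds whose cell count with miR-34 switched on is under 0.7 times the count with it off; inactive = the rest.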
Also: test concentration not given here.

For the molecule `CC(=O)Nc1ccc(NC(=S)NC(=O)c2ccc(C(C)(C)C)cc2)cc1`, the fold change was 1 (inactive) and 1.05 (inactive) in assay [1] (setting [3]); 1.21 and 0.561 in assay [1] (setting [4]). Moreover, the cell count in assay [1] (setting [5]) was 1820 and 1680; in assay [1] (setting [6]), 1820 and 1600. Moreover, the z-score is -0.38 (inactive) in assay [2] (setting [7]) and 0.0517 in assay [2] (setting [8]).

`COc1cc(-c2ncn(C=CC(=O)OC(C)C)n2)cc(C(F)(F)F)c1`: the values for the fold change in assay [1] (setting [3]) and in assay [1] (setting [4]) were 0.884 (inactive) and 0.634, respectively. Further, the cell count worked out at 2040 in assay [1] (setting [5]) and 2310 in assay [1] (setting [6]). The z-score was -0.00249 (inactive) in assay [2] (setting [7]) and -7.09 in assay [2] (setting [8]).

`COc1cc(C2Oc3cc(C4Oc5cc(O)cc(O)c5C(=O)C4O)ccc3OC2CO)ccc1O` (configuration not stated): the fold change was 0.923 (inactive) in assay [1] (setting [3]) and 0.695 in assay [1] (setting [4]). Further, the cell count in assay [1] (setting [5]) came to 9600; in assay [1] (setting [6]) it was 10400. Also, the values for the z-score in assay [2] (setting [7]) and in assay [2] (setting [8]) were -0.412 (inactive) and 0.872, respectively.

For the molecule `CCC1C(=O)N(C)c2cnc(Nc3ccc(C(=O)NC4CCN(C)CC4)cc3OC)nc2N1C1CCCC1` (configuration not stated), the fold change was 1.18 (inactive) in assay [1] (setting [3]) and 0.761 in assay [1] (setting [4]). Also, the values for the cell count in assay [1] (setting [5]) and in assay [1] (setting [6]) were 1360 and 1150, respectively. In addition, the z-score was 1.18 (inactive) in assay [2] (setting [7]) and -1.35 in assay [2] (setting [8]).

In the case of `CCOC(=O)C(CCc1ccccc1)NC(C)C(=O)N1Cc2ccccc2CC1C(=O)O` (configuration not stated), the fold change in assay [1] (setting [3]) is 0.963 (inactive); in assay [1] (setting [4]), 1.71. In addition, the cell count in assay [1] (setting [5]) worked out at 8090; in assay [1] (setting [6]), 8400. For the same molecule, the z-score in assay [2] (setting [7]) is 0.0216 (inactive); in assay [2] (setting [8]) it was -0.419.

Regarding `COC(=O)C(CCCN=C(N)N)NS(=O)(=O)c1ccc(C)cc1` (configuration not stated), the fold change in assay [1] (setting [3]) was 0.92 (inactive); in assay [1] (setting [4]) it was 0.589. The values for the cell count in assay [1] (setting [5]) and in assay [1] (setting [6]) were 8520 and 9260, respectively. Moreover, the values for the z-score in assay [2] (setting [7]) and in assay [2] (setting [8]) were -0.296 (inactive) and 0.752, respectively.

For the molecule `COc1cc(C2c3cc4c(cc3C(O[C@@H]3O[C@@H]5COC(C)O[C@H]5C(O)C3O)[C@H]3COC(=O)[C@H]23)OCO4)cc(OC)c1O` (some centres not stated), the fold change in assay [1] (setting [3]) is 0.94 (inactive); in assay [1] (setting [4]), 1.28. The values for the cell count in assay [1] (setting [5]) and in assay [1] (setting [6]) were 2100 and 2240, respectively. Besides, the z-score was -0.7 (inactive) in assay [2] (setting [7]) and -0.559 in assay [2] (setting [8]).

Regarding `CC(Oc1cc(-n2cnc3ccc(CN4CCN(C)CC4)cc32)sc1C(N)=O)c1ccccc1C(F)(F)F` (configuration not stated), the figures for the fold change in assay [1] (setting [3]) and in assay [1] (setting [4]) were 1.2 (inactive) and 0.688, respectively. Also, the cell count amounted to 1290 in assay [1] (setting [5]) and 1080 in assay [1] (setting [6]). Besides, the z-score in assay [2] (setting [7]) is 0.375 (inactive); in assay [2] (setting [8]), 1.78.

For the molecule `Cn1cc(-c2[nH]c3cc(NC(=O)C(N)C4CCCCC4)cc4c3c2C=NNC4=O)cn1` (configuration not stated), the fold change in assay [1] (setting [3]) is 0.983 (inactive); in assay [1] (setting [4]) it was 1.09. The cell count in assay [1] (setting [5]) was determined as 2060; in assay [1] (setting [6]), 2100. In addition, the z-score in assay [2] (setting [7]) is 0.356 (inactive); in assay [2] (setting [8]) it was -0.0626.

`C[C@]12C=CC(=O)C=C1CC[C@@H]1[C@H]2C(O)C[C@@]2(C)[C@H]1CC[C@@]2(O)C(=O)CO` (some centres not stated): the fold change is 0.833 (inactive) in assay [1] (setting [3]) and 1.24 in assay [1] (setting [4]). The cell count in assay [1] (setting [5]) was determined as 4970; in assay [1] (setting [6]), 5970. The z-score in assay [2] (setting [7]) was -0.42 (inactive); in assay [2] (setting [8]), -1.24.

On to `CC1=C(C(=O)OC2CCCCC2)C(c2ccc([N+](=O)[O-])cc2)C2=C(CC(C)(C)CC2=O)N1` (configuration not stated), for which the fold change was 1.46 (inactive) in assay [1] (setting [3]) and 0.547 in assay [1] (setting [4]). Besides, the cell count in assay [1] (setting [5]) is 1480; in assay [1] (setting [6]), 1010. In addition, the z-score in assay [2] (setting [7]) was -0.282 (inactive); in assay [2] (setting [8]), -2.79.

As to `O=C1c2ccc(Nc3ccc(F)cc3F)cc2CCc2ccc(OCC(O)CO)cc21` (configuration not stated), the figures for the fold change in assay [1] (setting [3]) and in assay [1] (setting [4]) were 0.924 (inactive) and 0.413, respectively. For the same molecule, the cell count in assay [1] (setting [5]) was 6890; in assay [1] (setting [6]), 7450. Further, the figures for the z-score in assay [2] (setting [7]) and in assay [2] (setting [8]) were -0.55 (inactive) and 0.56, respectively.

Take `OCC1OC(OCCc2ccc(O)cc2)C(O)C(O)C1O` (configuration not stated): the results for the fold change in assay [1] (setting [3]) and in assay [1] (setting [4]) were 0.962 (inactive) and 0.762, respectively. The figures for the cell count in assay [1] (setting [5]) and in assay [1] (setting [6]) were 10000 and 10400, respectively. Moreover, the z-score in assay [2] (setting [7]) is -0.35 (inactive); in assay [2] (setting [8]), 0.467.

`CNc1nc(-c2ccc3c(N)n[nH]c3c2)cc(N2CC(C(=O)NC3CCCCC3)CCC2C)n1` (configuration not stated): the fold change in assay [1] (setting [3]) was 0.8 (inactive); in assay [1] (setting [4]), 0.791. Further, the cell count was found to be 6100 in assay [1] (setting [5]) and 7620 in assay [1] (setting [6]). The z-score in assay [2] (setting [7]) was 0.231 (inactive); in assay [2] (setting [8]) it was -0.229.

For `C[C@@]12C(=O)N(c3ccc(C(=O)Nc4cccc5cccnc45)cc3)C(=O)[C@@H]1C1C=CC2C1` (some centres not stated), the results for the fold change in assay [1] (setting [3]) and in assay [1] (setting [4]) were 1.75 (inactive) and 0.793, respectively. Further, the cell count in assay [1] (setting [5]) was found to be 7280; in assay [1] (setting [6]), 4160. In addition, the z-score in assay [2] (setting [7]) is 0.0501 (inactive); in assay [2] (setting [8]) it was -0.119.

Consider `O=C(CCCCCCC(=O)Nc1ccc(C2OC(CSc3nc(-c4ccccc4)c(-c4ccccc4)o3)CC(c3ccc(CO)cc3)O2)cc1)NO` (configuration not stated), for which the fold change in assay [1] (setting [3]) is 0.92 (inactive); in assay [1] (setting [4]), 0.644. For the same molecule, the cell count in assay [1] (setting [5]) turned out to be 6200; in assay [1] (setting [6]) it was 6750. In addition, the results for the z-score in assay [2] (setting [7]) and in assay [2] (setting [8]) were -0.366 (inactive) and 1.07, respectively.

With `COc1cc(C=CC(=O)C=C(O)C=Cc2ccc(O)c(OC)c2)ccc1O`, the fold change is 0.901 (inactive) in assay [1] (setting [3]) and 0.689 in assay [1] (setting [4]). Besides, the cell count amounted to 8110 in assay [1] (setting [5]) and 9000 in assay [1] (setting [6]). The z-score in assay [2] (setting [7]) was -0.431 (inactive); in assay [2] (setting [8]), 0.0298.

As to `O=C(C=Cc1cccc(S(=O)(=O)Nc2ccccc2)c1)NO`, the figures for the fold change in assay [1] (setting [3]) and in assay [1] (setting [4]) were 0.967 (inactive) and 0.71, respectively. Moreover, the cell count in assay [1] (setting [5]) was 1120; in assay [1] (setting [6]), 1160. Moreover, the z-score in assay [2] (setting [7]) was 0.973 (inactive); in assay [2] (setting [8]) it was 1.18.

As to `COC(=O)CCSCc1ccc(-c2onc(C)c2NC(=O)OC(C)c2ccccc2Cl)cc1` (configuration not stated), the fold change in assay [1] (setting [3]) was 0.847 (inactive); in assay [1] (setting [4]) it was 0.706. The cell count was 6550 in assay [1] (setting [5]) and 7730 in assay [1] (setting [6]). Also, the z-score in assay [2] (setting [7]) was -0.226 (inactive); in assay [2] (setting [8]), -0.128.

For the molecule `COc1cc(C=CC(=O)O)ccc1O`, the fold change in assay [1] (setting [3]) is 0.929 (inactive); in assay [1] (setting [4]), 0.764. Also, the cell count came to 7790 in assay [1] (setting [5]) and 8380 in assay [1] (setting [6]). In addition, the z-score in assay [2] (setting [7]) was -0.291 (inactive); in assay [2] (setting [8]), -1.2.

As for `C=CC1CN2CC[C@H]1C[C@H]2C(O)c1ccnc2ccc(OC)cc12` (some centres not stated), the fold change is 0.964 (inactive) in assay [1] (setting [3]) and 0.844 in assay [1] (setting [4]). Moreover, the results for the cell count in assay [1] (setting [5]) and in assay [1] (setting [6]) were 8110 and 8420, respectively. Also, the z-score is -0.205 (inactive) in assay [2] (setting [7]) and -0.396 in assay [2] (setting [8]).

With `CC1O[C@@H](OC2C(Oc3cc(O)c(C(=O)CCc4ccc(O)cc4)c(O)c3)OC(CO)C(O)C2O)C(O)C(O)C1O` (some centres not stated), the fold change in assay [1] (setting [3]) was 0.973 (inactive); in assay [1] (setting [4]), 0.587. Moreover, the cell count worked out at 8080 in assay [1] (setting [5]) and 8300 in assay [1] (setting [6]). Also, the z-score in assay [2] (setting [7]) is -0.155 (inactive); in assay [2] (setting [8]) it was -0.191.

These data come from PubChem BioAssay.
